In the library only some 10% were active in any assay of this set; here they are far more common.
L3MBTL1 inh: blocks human L3MBTL1. AID 485360. Potency, µM (highest dose often 57.1 µM), for the others: at the top dose activity, negative = inhibition, hits mostly inhibitors. 230,000 tested, 0.66% active. Q9Y468. AlphaScreen L3MBTL1–H3K9me1 peptide binding; also: % is scaled to controls: 0 for no effect and ±100 for the full control effect; nearly all actives have a fitted effect of over 60% in size
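AlphaScreen assay: L3MBTL1 (50 nM final) was preincubated 30 min at room temperature with biotinylated H3(1-15)K9me1 peptide (75 nM final), then 30 min with library compounds; streptavidin donor and nickel chelate acceptor beads (10 ug/mL final) added, 30 min dark.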
BAZ2B block: BAZ2B (human) inhibition | Q9UIF8 | AlphaScreen BAZ2B-H3K14Ac peptide displacement | Potency, µM (series often up to 114 µM), without a hit: at the top dose activity change, negative = inhibition, most hits filed as inhibitors | 360,000 tested, 4.4% active; also: % is scaled to controls: 0 for no effect and ±100 for the full control effect; nearly all actives have a fitted effect of over 60% in size
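Complex of BAZ2B and biotin-H3K14Ac (50 nM apiece) forms over 30 min at RT, then faces library compounds up to 110 uM for another 30 min; AlphaScreen beads added, 20 min dark incubation, luminescence read.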
G9a block: inhibitors of human histone lysine methyltransferase G9a. Potency, µM (top dose mostly 102 µM), inactives show at the highest dose activity, negative = inhibition, actives largely listed as inhibitors. 350,000 tested, 8.8% active. G9a H3K9 monomethylation, AlphaScreen, 2 h. AID 504332; also: % is scaled to controls: 0 for no effect and ±100 for the full control effect; nearly all actives have a fitted effect of over 75% in size
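Step 1: enzyme (final 20 nM) with compound, 15 min RT. Step 2: substrate peptide 500 nM and SAM 20 uM, 2 h RT. Step 3: anti-H3K9me1 antibody and AlphaScreen beads, 10 min, then plate read.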
HP1b chromo inh: inhibitors of HP1-beta chromodomain binding to methylated histone tails. 390,000 tested, 0.56% active. Potency, µM (doses to about 114 µM), inactives show at the highest dose activity change, negative = inhibition, most hits filed as inhibitors. AlphaScreen HP1-beta / biotin-H3K9me3 peptide binding. P83916; also: nearly all actives have a fitted effect of over 70% in size
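HP1-beta protein (50 nM final) preincubated 30 min at room temperature with biotinylated H3(1-18)K9me3 peptide (50 nM) in PBS pH 7.4, 0.01% Tween-20, then compound added for 30 min. AlphaScreen streptavidin donor/nickel chelate acceptor beads (10 ug/mL final), 30 min dark, luminescence read.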
GLS inh: blocks human kidney-isoform glutaminase activity. 410,000 tested, 0.21% active. O94925. Potency, µM (highest dose often 45.5 µM), for inactives: at the top dose activity change, negative = inhibition, most hits filed as inhibitors. GLS enzymatic activity, qHTS titration; also: % is scaled to controls: 0 for no effect and ±100 for the full control effect
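Assay buffer: 45 mM KH2PO4 pH 8.2, 0.02% Tween-20. hKGA acts on L-glutamine (1 mM solution added); product glutamate is reported by an oxidase/peroxidase Amplex Red coupling, with fluorescence taken at baseline and 30 min.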
JMJD2A Tudor inh: JMJD2A Tudor domain (human) inhibition; Potency, µM (titrated, usually from 114 µM), inactives show at the highest dose activity change, negative = inhibition, hits mostly inhibitors; AlphaScreen JMJD2A-Tudor / H3K4me3 peptide binding; 390,000 tested, 4.4% active; O75164; also: % is scaled to controls: 0 for no effect and ±100 for the full control effect; nearly all actives have a fitted effect of over 50% in size
* marks the source's active call; other numbers are inactive results; [ ] = another dose, or the depositor's remark. Calls follow the shape of the dose curve; as a rule, active = well fitted curve in the direction sought with a large enough effect; inconclusive = small, poorly fitted or top-dose-only effect, or another doubt; inactive = no such curve, though single readings can be large; an effect the other way counts as inactive or inconclusive. Potency is read from the fitted curve at half-maximal effect.

For CCCOc1ccc(CSc2nnc(CCC)n2N)cc1 the results were L3MBTL1 inh 1%, BAZ2B block 5%, G9a block -2%, HP1b chromo inh 11%, GLS inh 9% and JMJD2A Tudor inh -10%.
For COc1ccc(/C=N/N=C2/NC(=O)C(CC(=O)O)S2)cc1OCc1ccc(Cl)cc1 (stereo not given) the results were L3MBTL1 inh -1%, BAZ2B block inconclusive, G9a block -7%, HP1b chromo inh 15%, GLS inh 4% and JMJD2A Tudor inh inconclusive.
Screening Cc1cccc(N=C2NC(=O)/C(=C/C=C/c3ccco3)S2)c1C returned L3MBTL1 inh 7.9µM*, BAZ2B block 22µM*, G9a block 18µM*, HP1b chromo inh 45µM*, GLS inh -4% and JMJD2A Tudor inh 40µM*.
For CCOC(=O)CNC(=O)CSc1nc(-c2ccc(OC)cc2)ns1 the results were L3MBTL1 inh 3%, BAZ2B block -12%, G9a block 18µM*, HP1b chromo inh inconclusive, GLS inh 35% and JMJD2A Tudor inh -16%.
For COC(=O)C/C(C)=N/Nc1ccc(S(=O)(=O)N2CCCC2)cc1[N+](=O)[O-] the results were L3MBTL1 inh -11%, BAZ2B block inconclusive, G9a block 45µM*, HP1b chromo inh -1%, GLS inh 6% and JMJD2A Tudor inh -32%.
`CCc1cccc(NC(=O)Cn2nc3c4cc(F)ccc4n(Cc4cccc(C)c4)cc-3c2=O)c1` gave BAZ2B block -4%, G9a block 5%[59 µM], HP1b chromo inh 31%, GLS inh -3% and JMJD2A Tudor inh 2%.
Screening CCSc1ncc(Cl)c(C(=O)Nc2ccc(S(=O)(=O)N(C)c3ccccc3)cc2)n1 returned BAZ2B block -16%, G9a block -21%[59 µM], HP1b chromo inh 18%, GLS inh -3% and JMJD2A Tudor inh -28%.
Screening CCCCCOc1ccc2oc(=O)c3c(c2c1)CCCN3C(=O)CN1CCCC(C(=O)OCC)C1 (stereo not given) returned BAZ2B block -17%, G9a block -26%, HP1b chromo inh 23%, GLS inh 15% and JMJD2A Tudor inh -17%.
`Cn1c(=O)oc2cc(S(=O)(=O)NC(CC(=O)O)c3cccc(Br)c3)ccc21` (stereo not given) gave BAZ2B block -9%, G9a block -12%[59 µM], HP1b chromo inh 32%, GLS inh 0% and JMJD2A Tudor inh -2%.
`O=C(O)c1ccc(-n2c(=O)c3ccccc3c3ccccc3c2=O)cc1` gave L3MBTL1 inh 66%, BAZ2B block 89µM*, G9a block 12%[0.501 µM], HP1b chromo inh 51%, GLS inh 16% and JMJD2A Tudor inh -17%.
N#CC(C#N)=NNc1ccc(S(=O)(=O)N2CCCCC2)cc1 was read as L3MBTL1 inh -22%, BAZ2B block inconclusive, G9a block 10µM*, HP1b chromo inh -35%, GLS inh -4% and JMJD2A Tudor inh 40µM*.
CC1(C)CC(=O)C2=C(C1)NC(Nc1nc3ccccc3o1)=NC2c1cccnc1 (stereo not given) was read as HP1b chromo inh 29% and JMJD2A Tudor inh -13%.
For Cc1ccc(/C(=C\CN2CCCC2)c2cccc(/C=C/C(=O)O)n2)cc1 the results were GLS inh 3%.
`COc1ccc(-c2nc(S(=O)(=O)c3ccccc3)c(N3CCOCC3)o2)cc1` gave L3MBTL1 inh 10%, BAZ2B block -29%, G9a block inconclusive, HP1b chromo inh -1%, GLS inh 0% and JMJD2A Tudor inh 79µM*.
`Cc1ccc(S(=O)(=O)N2CCN(c3nc(-c4cccs4)nc4cccnc34)CC2)cc1` gave HP1b chromo inh 21% and JMJD2A Tudor inh -25%.
Screening O=C(O)C1Cc2ccccc2CN1C(=O)COc1ccc(Br)cc1 (stereo not given) returned G9a block 50µM*, HP1b chromo inh 6%, GLS inh 0% and JMJD2A Tudor inh inconclusive.
`CCOC(=O)c1cnn(-c2cccc(F)c2)c1C1CCNCC1` gave G9a block -50%[59 µM], HP1b chromo inh 24%, GLS inh 0% and JMJD2A Tudor inh -8%.

Source: PubChem BioAssay
